In PubChem BioAssay (Tox21):
Where “and” joins values, the source holds several entries; their conditions need not be identical. Equal entries are not always repeated. Records with an inconclusive call do not appear. A call without a number means that no potency is given here. Calls of active or inactive are those of the source. Calls come from the whole dose curve; as a rule, active = well fitted cell-killing curve with a large enough effect in the repeat runs; inconclusive = weak or mixed curves, or effect the other way; inactive = no such curve, though single readings can be large or run the other way.

Assay: qHTS assay for identifying genotoxic compounds that show differential cytotoxicity against isogenic chicken DT40 cell lines with known DNA damage response pathways - wild type cell line (AID 743012); note: nearly all actives have a fitted effect of over 60% in size
Conditions: DT40 wild type chicken cells viability, CellTiter-Glo, 40 h; series mostly up to 68.4 µM
From the text: U.S. Tox21 Program National Center for Advancing Translational Sciences [NCATS] NIH Chemical Genomics Center [NCGC] U.S. Environmental Protection Agency [EPA] National Institutes of Environmental Health Sciences [NIEHS] National Toxicology Program [NTP] U.S. Food and Drug Administration [FDA] Tox21 Assay Overview: DNA repair pathways play a critical role in cellular homeostasis by repairing DNA damage induced by endogenous processes and xenobiotics. Isogenic chicken DT40 cell lines deficient in different DNA repair pathways can be used to identify genotoxic compounds and aid in characterizing the nature of the DNA damage induced. Two DNA repair-deficient cell lines with disrupted genes, Rad54/Ku70 or Rev3, were used to screen the Tox21 10K compound library. Possible genotoxicity was based on the presence of a significant increase in cytotoxicity in one or more of the DNA repair-deficient cell lines compared to that observed in the parental DNA repair-proficient cell line. CellTiter Glo viability assay (Promega, Madison, WI) was used to measure cell viability in these cells after compound treatment. This assay includes the data from the wild type cell line.
Tox21 Assay Protocol Summary: 300 DT40 wild type cells in 5 uL/well were dispensed into white, solid-bottom 1536-well plates using a Multidrop Combi (ThermoFisher Scientific, Waltham, MA) dispenser. After the assay plates were incubated at 37 C/5% CO2 for approximately 0.5 hour, 23 nL of compounds dissolved in DMSO, positive controls or DMSO only was transferred into the assay plate by a pintool work station (Kalypsys, San Diego, CA). The assay plates were incubated at 37 C/5% CO2 for 40 hours. After 5 uL per well of CellTiter-Glo reagent was added into each well of the assay plates, the plates were incubated for 30 min at room temperature and the luminescence intensity of the plates was measured using a ViewLux (PerkinElmer, Shelton, CT) plate reader.
Potency is the fitted concentration of half-maximal effect.

SMILES | Potency
Cc1ccc2c(C)cccc2c1 | inactive
CC(Cc1ccccc1)NCc1ccccc1Cl (stereo not given) | 18.8 µM (active)
CC(C)(C)NCC(O)c1cc(Cl)c(N)c(C(F)(F)F)c1 (stereo not given) | inactive
O=C(O)C(Cl)(Cl)Br | inactive
N#CC(C#N)=Cc1ccc(O)c(O)c1 | 13.3 µM (active)
C=CCOC(=O)C(C)(C)OC(=O)c1cc(-n2c(=O)cc(C(F)(F)F)n(C)c2=O)ccc1Cl | 53.4 µM (active)
c1ccc2c(c1)sc1ccccc12 | inactive
CCC(C)Cl (stereo not given) | inactive
C=C(Cl)Cl | inactive
C=CCc1ccccc1O | inactive
CCCCCCCCCCCCN=C(N)N | 0.845 µM (active)
CCCCCBr | inactive
CCCCCCCCP(=O)(O)O | inactive
Cc1nc2ccccc2c(=O)n1-c1ccccc1Cl | 42.4 µM (active)
CC(C)(C#N)C(C)(C)C#N | inactive
OCC1CO1 (stereo not given) | inactive
NP(N)(=O)NC(=O)c1ccc(F)cc1 | inactive
CN1C(=O)CN=C(c2ccccc2)c2cc([N+](=O)[O-])ccc21 | inactive
COc1ccccc1N1CCNCC1 | inactive
COC1CC(=C(c2cccs2)c2cccs2)C[N+](C)(C)C1 (stereo not given) | 23.7 µM (active)

SMILES | Potency
CC(C)(C)NCC(O)c1ccccc1Cl (stereo not given) | inactive
CC1(C)[C@H](C(=O)O[C@H](C#N)c2cccc(Oc3ccccc3)c2)[C@@H]1C=C(Br)Br | inactive
CCCCCCCCCCCC[N+](C)(C)CCOc1ccccc1 | 1.88 µM (active) and 6.11 µM (active)
CCCC[N+](CCCC)(CCCC)CCCC | 4.32 µM (active)
COCc1cnc(C2=NC(C)(C(C)C)C(=O)N2)c(C(=O)O)c1 (stereo not given) | inactive
C[C@H]1O[C@H](OC2[C@@H](O)[C@@H](O)C(O)[C@H](O)[C@H]2O)[C@@H](N)C[C@@H]1N=C(N)C(=O)O (stereo not given in full) | inactive
Nc1c(Br)cc(Br)c2c1C(=O)c1ccccc1C2=O | inactive
CCOC(=O)c1cn2nc(OP(=S)(OCC)OCC)cc2nc1C | 27.3 µM (active)
C=CC(=O)OCC | inactive
C[C@@H]1C[C@@H]([C@H](O)CC2CC(=O)NC(=O)C2)C(=O)[C@@H](C)C1 | 59.6 nM (active) and 108 nM (active)
CCOP(=O)(O)C(N)=O | inactive
CCCC1CCCCN1 (stereo not given) | inactive
C[C@H](N)[C@H](O)c1ccc(O)c(O)c1 | 13.3 µM (active)
FC(Cl)(Cl)C(F)(Cl)Cl | inactive
CCOP(=S)(OCC)SCSc1cc(Cl)ccc1Cl | inactive
CCC(C)(C)O | inactive
COc1cc(C[C@@H](C)N)c(OC)cc1Br | 70.4 µM (active)
O=C(O)c1cc(Cl)ccc1Cl | inactive
CN1CC[C@]23c4c5ccc(O)c4O[C@H]2[C@@H](O)CC[C@H]3[C@H]1C5 | inactive
Clc1ccccc1 | inactive
